Most compounds without a hit are left out; they make up all but 19% or so of the library.
TDP1 block = blocks human tyrosyl-DNA phosphodiesterase 1; recombinant TDP1, AlphaScreen DNA substrate cleavage; Potency, µM (top dose mostly 130 µM), without a hit: at the highest dose activity change, negative = inhibition, usual class: inhibitors; 0.28% of 350,000 active; AID 485290; note: potency is the fitted concentration of half-maximal effect; nearly all actives have a fitted effect of over 40% in size
Target sequence (Q9NUW8 whole entry, looked up): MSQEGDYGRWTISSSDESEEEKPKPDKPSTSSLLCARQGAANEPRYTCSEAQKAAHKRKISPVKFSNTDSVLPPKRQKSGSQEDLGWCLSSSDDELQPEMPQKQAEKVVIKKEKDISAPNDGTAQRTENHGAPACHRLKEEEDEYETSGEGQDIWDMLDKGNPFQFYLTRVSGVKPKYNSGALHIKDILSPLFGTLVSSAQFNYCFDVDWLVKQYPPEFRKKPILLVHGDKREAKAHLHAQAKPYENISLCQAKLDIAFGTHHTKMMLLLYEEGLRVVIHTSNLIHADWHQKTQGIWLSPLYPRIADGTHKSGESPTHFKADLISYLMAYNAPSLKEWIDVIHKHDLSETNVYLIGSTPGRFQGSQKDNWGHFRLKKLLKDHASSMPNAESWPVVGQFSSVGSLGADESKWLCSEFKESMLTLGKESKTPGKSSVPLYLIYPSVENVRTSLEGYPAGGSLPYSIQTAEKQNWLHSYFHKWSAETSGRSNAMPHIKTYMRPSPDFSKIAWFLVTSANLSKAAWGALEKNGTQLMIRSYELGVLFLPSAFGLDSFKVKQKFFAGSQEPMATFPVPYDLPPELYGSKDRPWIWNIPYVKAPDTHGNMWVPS
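Compounds were preincubated with Tdp1 (1 nM final) for 15 min at room temperature before substrate (15 nM final) started a 5 min reaction; beads (10 ug/ml final) were then added for 10 min before AlphaScreen detection.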
Giardia kill = kills Giardia lamblia; Giardia lamblia trophozoite viability; AID 540267; 0.15% of 340,000 active; activity change, % at 7.66 µM, hits read low; in the data active = activity change below about -80%; inconclusive = between about -30% and that limit;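 note: parasites exposed to compound for two days anaerobically before the ATP read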
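Media and compound were dispensed first, then trophozoites at 100 cells/well; plates sat 48 hrs at 37 deg C without oxygen before ATP luminescence reagent was added and read after 15-30 min at room temperature.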
DT40 TDP1 no CPT = qHTS for Inhibitors of human tyrosyl-DNA phosphodiesterase 1 (TDP1): qHTS in cells in absence of CPT; Potency, µM (doses to about 46.2 µM), without a hit: at the highest dose activity change, negative = growth inhibition, most hits filed as inhibitors; 15% of 420,000 active; DT40 Tdp1-/- hTDP1 cells, no CPT, ATP luminescence, 48 h; note: potency is the fitted concentration of half-maximal effect; nearly all actives have a fitted effect of over 55% in size
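A cellular qHTS used chicken DT40 cells lacking endogenous Tdp1 but carrying stably transfected human TDP1. Compounds were applied without camptothecin, and cell growth kinetics were judged by ATP-dependent luminescence after ≥48 hr.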
ELG1 repair inh = inhibitors of ELG1-dependent DNA repair in HEK293T cells; HEK293T ELG1-luciferase reporter, luminescence, 16 h; DNA damage induced by 5-fluorouridine; Potency, µM (doses to about 46.1 µM), without a hit: top-dose activity change, negative = inhibition, hits mostly inhibitors; 2.3% of 330,000 active; AID 504467; note: potency is the fitted concentration of half-maximal effect; nearly all actives have a fitted effect of over 55% in size
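Reporter activity after DNA damage by 5-fluorouridine is monitored. Compound-treated cells incubate 16 hr at 37 °C, then ONE-Glo is added for 30 min before luminescence reading.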
TDP1 cell CPT = DT40-hTDP1 cell growth loss with CPT; chicken DT40 Tdp1-/-;hTDP1 cells + 20 nM CPT, ATP luminescence, 48 h; 12% of 420,000 active; AID 686979; Potency, µM (titrated, usually from 46.2 µM), for the others: at the highest dose activity change, negative = growth inhibition, hits mostly inhibitors; note: potency is the fitted concentration of half-maximal effect; nearly all actives have a fitted effect of over 55% in size
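Cell growth measured by CellTiter-Glo luminescence after a minimum 48 h, 37 C compound exposure with 20 nM CPT in Tdp1-knockout DT40 cells stably expressing hTDP1, seeded 400/well; qHTS titration format.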
IL1B secr inh = blocks inflammasome-driven IL-1 beta release; AID 743279; 4.7% of 360,000 active; activity change, % at 57.5 µM; THP-1 LPS/ATP IL-1B secretion, AlphaLISA, 16 h; stronger effect = lower value; in the data active = activity change below about -50%; inconclusive = mostly about -30% to -49%
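THP-1 cells pretreated 1 hr with compounds (up to 57.5 uM final), then stimulated with LPS (250 ng/mL final) plus ATP (1.25 mM final); secreted IL-1B measured by AlphaLISA after 16 hr, decreased signal indicating inhibition.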
Starred values were filed as active, the others as inactive; [ ] = another dose, or the depositor's remark. Unless noted, calls come from the whole dose curve; as a rule, active = well fitted curve in the direction sought with a large enough effect; inconclusive = small, poorly fitted or top-dose-only effect, or another doubt; inactive = no such curve, though single readings can be large; an effect the other way counts as inactive or inconclusive. % is set by controls: 0 for no effect and ±100 for the full control effect.

O=C(CCSCc1cnn(-c2ccccc2)c1-n1cccc1)NCc1ccc(Cl)cc1 was read as TDP1 block 8.6%, DT40 TDP1 no CPT inconclusive and TDP1 cell CPT inconclusive.
Screening Cc1cccc(Cn2c(CNS(=O)(=O)c3ccc(Cl)s3)nc3cccnc32)c1 returned TDP1 block 9.9%, DT40 TDP1 no CPT inconclusive and TDP1 cell CPT inconclusive.
CCc1cccc(C)c1NC(=O)Cn1cnc2c1c(=O)n(C)c(=O)n2C was read as TDP1 block 3.1%[12.3 µM], DT40 TDP1 no CPT -25.7% and TDP1 cell CPT inconclusive.
For CC1(C)CC2CC(C)(CN2S(=O)(=O)c2cccc(N)c2)C1 (centres undefined) the results were TDP1 block 4.4%, Giardia kill 13.4, DT40 TDP1 no CPT inconclusive, ELG1 repair inh -6.3%, TDP1 cell CPT inconclusive and IL1B secr inh 16.7.
Screening O=C(NCc1ccccc1)c1onc(CSc2ccccc2)c1C(=O)NCc1ccccc1 returned Giardia kill -14.4, DT40 TDP1 no CPT inconclusive, TDP1 cell CPT 16.4µM* and IL1B secr inh -16.0.
`C#CC(C)(C)NS(=O)(=O)c1cc(-c2nnc(Nc3ccc(C)cc3)c3ccccc23)ccc1C` gave TDP1 block 5.8%, DT40 TDP1 no CPT inconclusive and TDP1 cell CPT 20.6µM*.
For O=C1NC2(CCCCCC2)C(=O)N1Cc1ccc([N+](=O)[O-])cc1 the results were TDP1 block 2.6%, Giardia kill 4.2, DT40 TDP1 no CPT -21.4%, ELG1 repair inh 11.8%, TDP1 cell CPT -8.6% and IL1B secr inh -3.0.
`CCN(C(=O)Cn1cnc2onc(-c3ccc(F)cc3)c2c1=O)c1ccc(OC)cc1` gave TDP1 block 4.2%, DT40 TDP1 no CPT 11.6µM* and TDP1 cell CPT 18.4µM*.
Screening CC(C)(C)c1ccc(/C=C/C(=O)c2ccc(NC3=NCCCS3)cc2)cc1 returned TDP1 block 0.6%, Giardia kill -5.5, DT40 TDP1 no CPT inconclusive, ELG1 repair inh -13.2%, TDP1 cell CPT 23.1µM* and IL1B secr inh -100.3*.
O=C(OCC1OC(n2ccc(=O)[nH]c2=O)C2OC12)c1ccccc1 (centres undefined) was read as Giardia kill 2.4, DT40 TDP1 no CPT -1.5%, TDP1 cell CPT 1.9% and IL1B secr inh -2.8.
Screening O=c1c([N+](=O)[O-])c(NC2CCCCC2)c2ccccc2n1-c1ccccc1 returned TDP1 block 0.0%, Giardia kill 3.4, DT40 TDP1 no CPT inconclusive, ELG1 repair inh -21.1%, TDP1 cell CPT 16.4µM* and IL1B secr inh -0.8.
`CC1=C(C(=O)NCc2ccccc2F)C2(CCCCC2)OC1=O` gave TDP1 block 8.7%, DT40 TDP1 no CPT -18.5% and TDP1 cell CPT -8.9%.
`COc1ccccc1-c1c(C)nn2c(N)c(-c3ccccc3)cnc12` gave Giardia kill -27.6, DT40 TDP1 no CPT 5.8µM*, ELG1 repair inh inconclusive, TDP1 cell CPT 6.51µM* and IL1B secr inh -74.0*.
Screening COc1ccccc1-c1noc(-c2ccc(N3CCN(c4ccccc4)CC3)c([N+](=O)[O-])c2)n1 returned TDP1 block 8.6%, DT40 TDP1 no CPT 13µM* and TDP1 cell CPT 23.1µM*.
`Cc1nn(C2CCS(=O)(=O)C2)c(Cl)c1/C=C/C(=O)OCC(=O)c1cc(C)n(-c2ccc(F)cc2)c1C` (centres undefined) gave TDP1 block 0.0%, Giardia kill -19.9, DT40 TDP1 no CPT 16.4µM*, ELG1 repair inh 13µM*, TDP1 cell CPT 20.6µM* and IL1B secr inh -17.7.
For COc1ccccc1N1CCN(c2ccc(-c3nc(-c4ccccc4C)no3)cc2[N+](=O)[O-])CC1 the results were TDP1 block 8.6%, DT40 TDP1 no CPT 9.8% and TDP1 cell CPT 0.1%.
`CCCC(=O)NC(=S)Nc1ccc(S(=O)(=O)Nc2ccc(OCC)cc2)cc1` gave TDP1 block 0.0%, Giardia kill 14.1, DT40 TDP1 no CPT inconclusive, ELG1 repair inh inconclusive, TDP1 cell CPT 11.6µM* and IL1B secr inh 8.5.
`C#CCOCCOCCOCCNc1nc(N2CCN(C(=O)CCCCCCCCCCNC(=O)Cn3cc(CCCCCN)nn3)CC2)nc(N2CCN(C(=O)CCCCCCCCCCNC(=O)[C@@H](CCSC)n3cc(CCO)nn3)CC2)n1` gave TDP1 block 11.7%, Giardia kill 5.4, DT40 TDP1 no CPT inconclusive, ELG1 repair inh inconclusive, TDP1 cell CPT inconclusive and IL1B secr inh -59.6*.
CCCCNC(=O)C1CCN(Cc2ccc(OCc3ccccc3)cc2)CC1 was read as TDP1 block -2.6%, Giardia kill 43.2, DT40 TDP1 no CPT inconclusive, ELG1 repair inh inconclusive, TDP1 cell CPT inconclusive and IL1B secr inh -7.8.
Screening Cc1ccc(CNC(=O)CN2C(=O)COc3ccc(S(=O)(=O)Nc4ccccc4)cc32)cc1 returned TDP1 block 8.5%, DT40 TDP1 no CPT inconclusive and TDP1 cell CPT inconclusive.
Screening CCOC(=O)N1CCN(C(=S)NC(=O)c2ccc(Br)cc2)CC1 returned TDP1 block 5.1%, Giardia kill 1.1, DT40 TDP1 no CPT 13µM*, ELG1 repair inh -18.1%, TDP1 cell CPT inconclusive and IL1B secr inh inconclusive.
Screening COc1ccc2c(c1)C(c1ccccc1OC)CC(=O)O2 (centres undefined) returned TDP1 block 12.6µM*.
Screening N#CC(C(=O)NCCc1ccccc1)c1nc2ccccc2nc1N1CCCCC1 (centres undefined) returned TDP1 block 0.0%, Giardia kill -9.4, DT40 TDP1 no CPT -27.3%, ELG1 repair inh -2.3%, TDP1 cell CPT 20.6µM* and IL1B secr inh -2.7.
For CCc1nc(SCC(=O)Nc2nnc(CC)s2)c2c(C)c(C)sc2n1 the results were TDP1 block 0.0%, Giardia kill -10.0, DT40 TDP1 no CPT -4.1%, ELG1 repair inh 0.2%, TDP1 cell CPT -7.6% and IL1B secr inh 29.3.
CNc1oc(/C=C/c2ccccc2)nc1C#N was read as TDP1 block 5.4%, Giardia kill 8.4, DT40 TDP1 no CPT -21.7%, ELG1 repair inh inconclusive, TDP1 cell CPT -24.1% and IL1B secr inh -5.1.
